# Measurements reported in PubChem BioAssay AID602195 (The Scripps Research Institute Molecular Screening Center, 2012).
# About 430 (27%) of roughly 1,600 compounds were called active. Cut-off read from the data, not from the text of the source: active = inhibition above about 29%; inactive = the rest. Only a sample is shown.
# Target: Melanocortin receptor 4 (Homo sapiens) (UniProt P32245)
# Assay: MC4R cAMP antagonists, retest, confirmation, cell-based, TR-FRET (AID 602195);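 note: 0% = agonist stimulated wells alone and 100% = agonist stimulated wells plus saturating reference antagonist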
# Details: MC4R-expressing cells, MTII-stimulated cAMP, at 6.5 µM, stronger effect = higher value
# Melanocortin receptor 4 (Homo sapiens), sequence (P32245 whole entry, looked up): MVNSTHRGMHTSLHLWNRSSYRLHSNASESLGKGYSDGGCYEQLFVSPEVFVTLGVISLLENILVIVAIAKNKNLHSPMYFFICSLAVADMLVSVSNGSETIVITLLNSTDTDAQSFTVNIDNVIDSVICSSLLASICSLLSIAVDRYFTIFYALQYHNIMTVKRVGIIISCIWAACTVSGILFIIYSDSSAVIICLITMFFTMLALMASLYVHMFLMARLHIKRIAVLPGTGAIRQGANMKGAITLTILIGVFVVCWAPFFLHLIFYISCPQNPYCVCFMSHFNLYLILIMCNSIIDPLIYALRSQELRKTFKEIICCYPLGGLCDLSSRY
row,Compound,inhibition
1,O=C(COC(=O)c1c2c(nc3ccccc13)CCCC2)c1ccc(Br)s1,13.6% (inactive)
2,CC(C)Oc1ccc(/C=C(\NC(=O)/C=C/c2ccco2)C(=O)NCCc2nc3ccccc3[nH]2)cc1,-6.84% (inactive)
3,Cc1c(CCC(=O)O)c(=O)oc2cc(OCc3ccc(Br)cc3)ccc12,-0.06% (inactive)
4,O=C(Nc1ccc(F)c([N+](=O)[O-])c1)C1CC(=O)N(Cc2ccccc2)C1 (configuration not stated),42.5% (active)
5,C=Cn1c(C(=O)O)ccc1-c1ccc(OC)cc1,-8.3% (inactive)
6,COc1ccc(C(C)C)cc1S(=O)(=O)Nc1ncn[nH]1,5.25% (inactive)
7,Cc1ccc(CSc2nnc(-c3cnccn3)n2C)cc1,10.6% (inactive)
8,Cc1ccc(NC(=O)C(C)OC(=O)Cc2c[nH]c3ccccc23)cc1S(=O)(=O)N1CCOCC1 (configuration not stated),5.56% (inactive)
9,CC(=O)Nc1ccc(Sc2ccccc2C(=O)N2CCCC2)cn1,-13.6% (inactive)
10,COc1ccc(/C=N/OCC(=O)N(Cc2ccccc2)c2ccccc2C(=O)O)cc1,1.15% (inactive)
11,Cc1ccc(-c2nnc(CN3CCN(C)CC3)o2)cc1,7.87% (inactive)
12,CN(C)C(CNC(=O)CCCOc1ccccc1)c1ccco1 (configuration not stated),-4.52% (inactive)
13,CC(C)(C)OC(=O)N1CCC(NC(=O)c2[nH]cnc2C(=O)N[C@@H](Cc2ccccc2)C(=O)OCc2ccccc2)CC1,55.3% (active)
14,Cc1nnc(N/N=C/C2CC=CCC2)[nH]c1=O (configuration not stated),2.83% (inactive)
15,Cc1ccc(C(C(=O)NCC2CCCO2)N(C(=O)c2snc(C(N)=O)c2N)c2ccc(C(C)C)cc2)o1 (configuration not stated),10.5% (inactive)
16,O=C(OCC(=O)N1CCCCCC1)c1cnc(Cl)c(Cl)c1,35.9% (active)
17,Cc1cccc(OCC(O)Cn2c(N3CCCCC3)nc3c2c(=O)[nH]c(=O)n3C)c1 (configuration not stated),-4.42% (inactive)
18,O=C(COC(=O)[C@H](Cc1ccccc1)NC(=O)c1cccs1)Nc1cc(F)ccc1F,14.7% (inactive)
19,CCOC(=O)c1c(NC(=O)CCl)sc(C(=O)N(CC)CC)c1C,44.7% (active)
20,O=C(O)CCn1cc(/C=C/C(=O)c2ccc(Cl)cc2)c(-c2cccc(Br)c2)n1,13.2% (inactive)
21,O=C(Nc1ccccc1Cl)/C(Cl)=C(\Cl)S(=O)c1ccccc1 (configuration not stated),-8.38% (inactive)
22,O=C(NCC1CCN(Cc2ccccc2Cl)CC1)Nc1cccc(Cl)c1,-1.08% (inactive)
23,COc1ccc(Cl)cc1-c1cc(C(=O)Nc2cc(OC)c(OC)c(OC)c2)[nH]n1,-21.1% (inactive)
24,COc1ccc2sc(-c3ccc(S(C)(=O)=O)cc3)c(-c3ccc(C(N)=O)cc3)c2c1,27.4% (inactive)
25,CN(CC(=O)NCCc1ccccn1)S(=O)(=O)c1ccc(Cl)cc1,-19.7% (inactive)
26,COc1ccc(-n2nc(C(=O)Nc3cc(OC)c(OC)c(OC)c3)c3ccccc3c2=O)c(OC)c1,3.92% (inactive)

row,Compound,inhibition
1,CSc1nnc(NC(=O)c2nc(S(=O)(=O)Cc3ccc(C)cc3)ncc2Cl)s1,48.5% (active)
2,Cc1ccc(NC(=O)COC(=O)CNC(=O)c2ccc(Cl)cc2Cl)cc1S(=O)(=O)N1CCOCC1,13.7% (inactive)
3,COc1ccc(-c2nc3n(c(=O)c2C#N)CCS3)c(OC)c1,-26.2% (inactive)
4,COC(=O)[C@H](Cc1ccccc1)NC(=O)[C@@H]1C[C@H]1[C@@H](NC(=O)OCc1ccccc1)c1ccccc1,62.1% (active)
5,C#Cc1cc(N2CCN(C(=O)c3ccoc3)CC2)n2nc(-c3cccc(Cl)c3)cc2n1,36.4% (active)
6,N#C/C=C1\Sc2ccccc2C(=O)N1CC(=O)N1CCN(S(=O)(=O)c2ccccc2)CC1,3.29% (inactive)
7,COc1ccc(Oc2c(Cl)cnn(-c3ccccc3)c2=O)cc1,72.2% (active)
8,CCOC(=O)c1c(-c2ccccc2)oc2cc(Br)c(O)c(C=O)c12,68.6% (active)
9,CCOc1ccc(Nc2nc(Cl)nc(N3CCN(c4ccc(OC)cc4)CC3)n2)cc1,33.7% (active)
10,CCCCOC(=O)CNc1nnc(SCC(=O)OCC)[nH]c1=O,44.4% (active)
11,N#Cc1c(-c2cccs2)nc(SCC(=O)c2ccc(Br)cc2)[nH]c1=O,19.2% (inactive)
12,O=C(NC1=CC(=O)c2ccccc2C1=O)c1ccccc1,15.8% (inactive)
13,Cc1nc2ccccc2c(=O)n1NC(=O)c1ccc(Cl)c([N+](=O)[O-])c1,44.2% (active)
14,CC1(C)C(c2cccs2)=[N+]([O-])C2(CCCCC2=O)N1O (configuration not stated),-17.8% (inactive)
15,COC(=O)c1sc(-c2ccc(C(C)(C)C)cc2)cc1NC(=O)/C=C/C(=O)O,-6.9% (inactive)
16,Cc1ccc(Sc2ccc(NC(=O)c3ccc(F)cc3)cc2C#N)cc1,24.9% (inactive)
17,CCOC(=O)c1cc(C)nc(S(C)(=O)=O)c1C#N,29.6% (active)
18,COc1ccccc1N(CC(=O)N/N=C(\C)c1ccccc1O)S(=O)(=O)c1ccc(C)cc1,11.1% (inactive)
19,COc1ccc(CCNC(=O)c2cnc(Cl)c(Cl)c2)cc1,35.6% (active)
20,O=C(Cn1nnc2ccccc2c1=O)Nc1cc(C(F)(F)F)ccc1N1CCOCC1,-7.03% (inactive)
21,O=C(Nc1nnc(Cc2ccc(Cl)cc2)s1)c1cccnc1,-6.82% (inactive)
22,COCCCNC(=O)/C(C#N)=C/c1c(N2CCCCCC2)nc2ccccn2c1=O,11.9% (inactive)
23,CC1(C)Cc2ccccc2-c2[nH]c(=S)[nH]c(=O)c21,36.1% (active)
24,O=S(=O)(NCc1ccco1)c1cnc(Cl)c(Cl)c1,54.2% (active)
25,CC(C)Oc1c(Br)cc(Br)cc1/C=N/NC(N)=S,25.2% (inactive)
26,O=C1/C(=C\c2ccc([N+](=O)[O-])cc2)CS(=O)(=O)C/C1=C/c1ccc([N+](=O)[O-])cc1,31.9% (active)

row,Compound,inhibition
1,CC(NS(=O)(=O)c1ccc(Br)cc1)C(=O)NCC1CCCO1 (configuration not stated),0.92% (inactive)
2,O=C(CSc1nc2ccc(Nc3nc(N4CCOCC4)nc(N4CCOCC4)n3)cc2s1)NCc1ccco1,-2.81% (inactive)
3,Cc1ccc(C)c(S(=O)(=O)N2CCN(CC(=O)Nc3ccc([N+](=O)[O-])cc3)CC2)c1,-6.36% (inactive)
4,O=C(c1ccc2c(c1)N(Cc1ccc(F)cc1)C(=O)c1ccccc1S2(=O)=O)N1CCN(c2ccccn2)CC1,-2.23% (inactive)
5,Cc1ccc(NC(=O)c2c(NC(=O)CCC(=O)O)sc3c2CCCCC3)cc1,1.41% (inactive)
6,CC(=O)N1CCN(S(=O)(=O)c2c(F)cc(F)c(Cl)c2F)CC1,45.1% (active)
7,Cc1ccccc1-c1n[nH]c(=S)n1/N=C/c1ccc(-c2ccccc2Br)o1,0.08% (inactive)
8,COc1ccc2oc(N)c(C=O)c(=O)c2c1,-15.9% (inactive)
9,O=C(COC(=O)Cn1cnc2ccccc2c1=O)NCC12CC3CC(CC(C3)C1)C2,30.5% (active)
10,Cc1ccc(NS(=O)(=O)c2ccc(C)c(NC(=O)COc3ccc4ccccc4c3)c2)c(C)c1,0.85% (inactive)
11,Cc1ccc(S(=O)(=O)N(C)CC(=O)OCC(=O)N2CC(=O)Nc3ccccc32)cc1,16.8% (inactive)
12,CCN(CC(=O)NCCCN1CCOCC1)S(=O)(=O)c1cc(Cl)ccc1Cl,-1% (inactive)
13,COc1ccc(CCNC(=O)COC(=O)c2cnc(Cl)c(Cl)c2)cc1,36.7% (active)
14,Cc1c(Cl)cccc1NC(=O)[C@@]1(CC(=O)O)CC(/C=C/c2ccccc2)=NO1,-4.9% (inactive)
15,CCOC(=O)CSc1nc(N2CCOCC2)c2c(c1C#N)CC(C(C)C)OC2 (configuration not stated),8.67% (inactive)
16,O=C(NCCc1c[nH]c2ccccc12)c1cccc(Br)c1,3.64% (inactive)
17,COc1cccc(OC)c1C(=O)Nc1c(C(=O)N2CCN(c3ccccn3)CC2)oc2ccccc12,-8.35% (inactive)
18,CCCC(C(=O)n1nc(C)cc1C)C(NS(=O)(=O)c1ccc(C)cc1)c1ccccc1 (configuration not stated),13.1% (inactive)
19,Cc1ccc(OCC(=O)Nc2ccc(NC(=O)c3cccs3)cc2)c(C)c1,-16.5% (inactive)
20,O=C(Nc1nccs1)c1cc(S(=O)(=O)N2CCOCC2)c(Cl)cc1Cl,38.2% (active)
21,COc1ccc(-c2n[nH]c(C)c2-c2ccccc2OC)c(O)c1,0.3% (inactive)
22,Cc1ccc(S(=O)(=O)N(C)CC(=O)OCC(=O)Nc2ccccc2)cc1,38.5% (active)
23,Cc1ccc(S(=O)(=O)CCC(=O)OCC(=O)N(C)Cc2ccccc2)cc1,7.91% (inactive)
24,CCOC(=O)C(C)n1cnc2sc(C)c(C)c2c1=O (configuration not stated),5.44% (inactive)
25,COc1ccc(C(C[N+](=O)[O-])n2nc(C)cc2C)cc1 (configuration not stated),-13.7% (inactive)
